Counter-ions that a name gives are not always drawn.
What follows are molecules tested on Saccharomyces cerevisiae BY4741 SeMeCo community (assay: z-score of subpopulation abundance vs DMSO median, subpopulation auxotrophic for H; higher = larger share of this subpopulation than in DMSO controls). Details: 10 µM; 24 h; SM minimal medium; subpopulation (auxotrophy): H.
Method: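 Fluorescent four-plasmid SeMeCo (self-establishing metabolically cooperating S. cerevisiae BY4741 community; plasmids pH-mRuby2, pL-mWasabi, pU-eCFP, pM-TagRFP657) was grown 24 h in minimal SM medium with each Selleck FDA-approved drug at 10 µM in 384-well plates. Cells were fixed and imaged by high-content confocal microscopy. For each auxotrophic subpopulation (and the prototroph), a z-score gives the deviation from the DMSO vehicle-control population median.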

Row | Structure (SMILES) | z-score of subpopulation abundance
1 | CCOC(=O)Nc1ccc(NCc2ccc(F)cc2)cc1N [Retigabine] | 1.45
2 | CN1[C@@H]2CC[C@H]1C[C@@H](OC(=O)[C@H](CO)c1ccccc1)C2 [Hyoscyamine] | -0.74
3 | C[N+]1(C)[C@@H]2C[C@@H](OC(=O)[C@H](CO)c3ccccc3)C[C@H]1[C@@H]1O[C@@H]12 [Methscopolamine] | 0.28
4 | NCC(O)c1ccc(O)cc1 (racemic) [(+,-)-Octopamine HCl] | -1.07
5 | CNC1CC(N)C(O)C(OC2OC(CO)C(O)C3OC4(OC(C(N)CO)C(O)C(O)C4O)OC23)C1O (stereo not given) [Hygromycin B] | -0.88
6 | CN(C)C(=O)Oc1cccc([N+](C)(C)C)c1 [Neostigmine Bromide] | 0.03
7 | Cn1cc(C2=C(c3cn(C4CCN(Cc5ccccn5)CC4)c4ccccc34)C(=O)NC2=O)c2ccccc21 | -2.71
8 | CC(C)=CCOc1c2occc2cc2ccc(=O)oc12 [Imperatorin] | 0.08
9 | CC[C@H]1CN2CC[C@]3(C(=O)Nc4ccccc43)[C@@H]2C[C@@H]1/C(=C\OC)C(=O)OC [Rhynchophylline] | -0.08
10 | CN1C(=O)COc2c(C(=O)NC3CN4CCC3CC4)cc(Cl)cc21 (stereo not given) [Azasetron HCl] | -0.91
11 | CC(NC(C)(C)C)C(=O)c1cccc(Cl)c1 (stereo not given) [Amfebutamone (Bupropion) HCl] | -0.63
12 | NC(=O)CN1CCCC1=O [Piracetam] | 1.01
13 | O=C(O[C@H]1C[C@H]2CC[C@@H](C1)[N+]21CCCC1)C(O)(c1ccccc1)c1ccccc1 [Trospium chloride] | -0.71
14 | C=C[C@H]1CN2CC[C@H]1C[C@H]2[C@H](O)c1ccnc2ccccc12 [Cinchonidine] | -0.15
15 | N#Cc1nn(-c2c(Cl)cc(C(F)(F)F)cc2Cl)c(N)c1[S+]([O-])C(F)(F)F (stereo not given) [Fipronil] | 0.48
16 | Oc1cccc2cccnc12 [8-Hydroxyquinoline] | 0.93
17 | O=c1[nH]c2ccccc2n1CCCN1CCC(n2c(=O)[nH]c3cc(Cl)ccc32)CC1 [Domperidone] | 0.24
18 | COc1ccc2[nH]cc(CCN)c2c1 [5-Methoxytryptamine] | -0.85
19 | CN1[C@@H]2CC[C@H]1C[C@@H](OC(=O)C(CO)c1ccccc1)C2 (stereo not given in full) [Atropine sulfate monohydrate] | -0.43
20 | C[CH2][Hg][S]c1ccccc1C(=O)[O-].[Na+] [Thimerosal] | 7.64

Row | Structure (SMILES) | z-score of subpopulation abundance
21 | C[N+](C)(C)CCCCCCCCCC[N+](C)(C)C [Decamethonium Bromide] | 0.07
22 | COc1ccc2c3c([nH]c2c1)C(C)=NCC3 [Harmaline] | 2.23
23 | CN(C)[C@@H]1C(=O)C(C(N)=O)=C(O)[C@@]2(O)C(=O)C3=C(O)c4c(O)cccc4[C@@](C)(O)[C@H]3C[C@@H]12 [Tetracycline HCl] | 1.08
24 | CN(C)C(=O)Oc1ccc[n+](C)c1 [Pyridostigmine Bromide] | 0.16
25 | C[C@@H]1CC[C@H]2[C@@H](C)C(=O)O[C@@H]3O[C@@]4(C)CC[C@@H]1[C@]32OO4 [Artemisinin] | 1.06
26 | CN1[C@@H]2C[C@@H](OC(=O)[C@H](CO)c3ccccc3)C[C@H]1[C@@H]1O[C@@H]12 [Scopolamine HBr] | -0.96
27 | C[C@H]1O[C@H](O[C@H]2[C@H](O)[C@@H](O)[C@@H](O)[C@H](O)[C@@H]2O)[C@@H](N)C[C@@H]1NC(=N)C(=O)O [Kasugamycin hydrochloride] | 0.49
28 | CC[N+](C)(CC)CCOC(=O)C(O)(c1ccccc1)c1ccccc1 [Methylbenactyzine Bromide] | 0.06
29 | CCOC(=O)Nc1ccc(NCc2ccc(F)cc2)cc1N [Retigabine 2HCl] | 1.44
30 | CN(C)[C@@H]1C(=O)C(C(N)=O)=C(O)[C@@]2(O)C(=O)C3=C(O)c4c(O)cccc4[C@@](C)(O)[C@H]3[C@H](O)[C@@H]12 [Oxytetracycline Dihydrate] | 0.31
31 | C=CC[C@]1(O)CC[C@H]2[C@@H]3CCC4=CC(=O)CCC4=C3C=C[C@@]21C [Altrenogest] | 0.24
32 | CCCCCCCCCCCCCCCC[n+]1ccccc1 [Cetylpyridinium Chloride] | 19.3
33 | CC[C@H]1[C@@H]2C[C@H]3[C@@H]4N(C)c5ccccc5[C@]45C[C@@H]([C@@H]2[C@H]5O)N3[C@@H]1O [Ajmaline] | -0.87
34 | CN(C)[C@@H]1C(=O)C(C(N)=O)=C(O)[C@@]2(O)C(=O)C3=C(O)c4c(O)ccc(Cl)c4[C@@](C)(O)[C@H]3C[C@@H]12 [Chlortetracycline HCl] | 0.94
35 | COC(=O)C1=CCCN(C)C1 [Arecoline HBr] | 0.32
36 | CCN1CC2(OC(=O)c3ccccc3NC(C)=O)CCC(OC)C34C1C(CC23)C1(O)CC(OC)C2CC4C1(O)C2OC (stereo not given) [Lappaconitine] | -0.16
37 | CC(=O)O[C@H]1C[C@@H]2CC[C@@H]3[C@H](CC[C@@]4(C)[C@H]3C[C@H]([N+]3(C)CCCCC3)[C@@H]4OC(C)=O)[C@@]2(C)C[C@@H]1[N+]1(C)CCCCC1 [Pancuronium dibromide] | -0.63
38 | C#C[C@]1(O)C=C[C@H]2[C@@H]3CCC4=CC(=O)CC[C@@H]4[C@H]3CC[C@@]21CC [Gestodene] | 0.25
39 | CC1(C)SC2C(N)C(=O)N2C1C(=O)O (stereo not given) [6-Aminopenicillanic acid] | 0.55
40 | NCCc1c[nH]c2ccc(O)cc12 [Serotonin HCl] | -1.54

Source: the supplement of paper PMC8975748
